From PubChem BioAssay (Tox21)
A number with no mark means an inactive call. Calls come from the whole dose curve. Results filed as inconclusive are left out.

Biological target: Acetylcholinesterase (Homo sapiens) (UniProt P22303)
Experiment: Acetylcholinesterase (AChE) small molecule antagonists: enzyme-based qHTS assay (AID 1347397); note: nearly all actives have a fitted effect of over 55% in size
Conditions: Potency: AChE enzyme activity inhibition; outcome: AChE enzyme activity inhibition; series mostly up to 115 µM; activity change, negative = inhibition: at the top concentration
In short: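 Enzyme inhibition was scored from DTNB-detected thiocholine formed by recombinant human AChE acting on acetylthiocholine. The 30 min compound preincubation and 10 min substrate reaction were both run at room temperature, with DMSO as vehicle control.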
% is set by controls: 0 for no effect and ±100 for the full control effect.

Chain of Acetylcholinesterase (Homo sapiens) (P22303 whole entry, looked up): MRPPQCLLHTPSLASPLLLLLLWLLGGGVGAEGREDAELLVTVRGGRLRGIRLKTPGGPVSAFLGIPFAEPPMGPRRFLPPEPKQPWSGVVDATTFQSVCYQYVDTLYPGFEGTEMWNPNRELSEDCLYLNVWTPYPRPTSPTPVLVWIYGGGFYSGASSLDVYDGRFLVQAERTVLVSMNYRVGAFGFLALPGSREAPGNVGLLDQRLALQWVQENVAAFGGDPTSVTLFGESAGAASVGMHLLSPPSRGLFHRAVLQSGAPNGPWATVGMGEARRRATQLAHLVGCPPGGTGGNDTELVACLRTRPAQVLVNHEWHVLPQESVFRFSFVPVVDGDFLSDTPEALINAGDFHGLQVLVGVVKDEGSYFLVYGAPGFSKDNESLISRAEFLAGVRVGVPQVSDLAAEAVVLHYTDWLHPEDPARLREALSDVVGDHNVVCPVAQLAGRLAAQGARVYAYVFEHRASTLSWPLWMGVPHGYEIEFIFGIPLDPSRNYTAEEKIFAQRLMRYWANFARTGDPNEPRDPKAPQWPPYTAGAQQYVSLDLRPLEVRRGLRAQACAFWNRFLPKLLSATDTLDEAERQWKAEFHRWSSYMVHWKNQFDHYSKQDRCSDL

Compound	activity change, negative = inhibition
OCCC(F)(F)C(F)(F)C(F)(F)C(F)(F)C(F)(F)C(F)(F)C(F)(F)C(F)(F)F	-1.84%
CC(C)(C)C(=O)O	-2.32%
O=c1c2ccccc2nnn1CCl	0.526%
CCCCCCCCCOC(=O)c1ccccc1C(=O)OCCCCCCCCC	-3.68%
CC1(C)OC(=O)Nc2ccc(Br)cc21	0.904% [at 53 µM]
CC(C)CCC(=O)CCC(C)C	-0.0308%
Nc1cccc2c(N)cccc12	-7.93%
CN(C1CCCCC1)S(=O)(=O)c1ccccc1N	-3.14%
CCCCc1ccc2c(n1)[C@@H](c1ccc(OC)cc1C[C@H](C)C(=O)O)[C@H](C(=O)O)[C@H]2c1ccc2c(c1)OCO2	1.16%
COc1ccc2[nH]c(S(=O)Cc3ncc(C)c(OC)c3C)nc2n1 (stereo not given)	0.0074% [at 53 µM]
C=CCn1cc[n+](C)c1	-0.948%
COCCOC(=O)C1=C(C)NC(C)=C(C(=O)OC/C=C/c2ccccc2)C1c1cccc([N+](=O)[O-])c1 (stereo not given)	1.49% [at 53 µM]
CC(=O)c1ccc[nH]1	0.778%
C=Cc1ccc(S(=O)(=O)O)cc1	-0.282%
CCOCCOC(=O)/C=C/c1ccc(OC)cc1	0.54% [at 53 µM]
CCC=CC#N	-0.557%
Nc1nc(CC(=O)O)cs1	-0.231%
Nc1ccc(F)cc1	0.68%
CC(=O)CCC1=C(C)CCCC1(C)C	-3.44%
C1C2OC2C2C1C1CC2C2OC12 (stereo not given)	0.389%

Compound	activity change, negative = inhibition
Brc1cc(-c2ccc(Br)c(Br)c2Br)cc(Br)c1Br	-3.95% [at 53 µM]
COc1cccc(Br)c1	-0.138%
CCC(=O)OCCOc1ccccc1	-0.133%
Nc1nc(=O)n([C@@H]2O[C@H](CO)[C@@H](O)[C@@H]2F)cc1I	0.136% [at 53 µM]
CC(=O)NC1(c2cccc(F)c2)CCN(CC[C@@]2(c3ccc(Cl)c(Cl)c3)CN(c3ccccc3)C(=O)CO2)CC1	-4.36%
C/C=C(\C)C#N	0.539%
CCOC(=O)CC(C)C	0.132%
Nc1ncnc2c1ncn2[C@H]1CC[C@@H](CO)O1	-0.942%
CCC(C)c1ccccc1 (stereo not given)	-0.54%
CCN(CC)c1ccc(C=O)cc1	1.75%
CC1=CC[C@@]23C[C@@H]1C(C)(C)[C@@H]2CC[C@H]3C	0.196%
C=C(C)c1ccccc1	0.136%
CC(=O)NC(Cc1ccccc1)C(=O)O (stereo not given)	-3.74% [at 53 µM]
O=C1CCCc2c1cc1ccc3cccc4ccc2c1c34	-3.95%
CC(C(=O)O)c1ccc2c(c1)[nH]c1ccc(Cl)cc12 (stereo not given)	-0.136% [at 53 µM]
O=C(O)CCCc1ccccc1	0.131% [at 53 µM]
CC(C)COC(=O)c1ccc(O)cc1	0.135%
CCN(CC)C(=O)/C(C#N)=C/c1cc(O)c(O)c([N+](=O)[O-])c1	14.7% [at 53 µM]
C1=COCCC1	0.132%
CCOC(=O)c1ccccc1OC	-0.825%

Biological target: Acetylcholinesterase (Homo sapiens) (UniProt P22303)
Experiment: Acetylcholinesterase (AChE) small molecule antagonists: fluorescence cell-based qHTS assay (AID 1347398); note: nearly all actives have a fitted effect of over 50% in size
Conditions: SH-SY5Y cells; Potency: AChE activity; outcome: AChE activity; series mostly up to 115 µM; activity change, negative = inhibition: at the top concentration
In short: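 Endogenous acetylcholinesterase of SH-SY5Y neuroblastoma cells is measured in situ. After overnight attachment and 30 min compound exposure, cells receive acetylthiocholine and Thiolite Green; fluorescence is read after 40 min at room temperature.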

Compound	activity change, negative = inhibition
OCCC(F)(F)C(F)(F)C(F)(F)C(F)(F)C(F)(F)C(F)(F)C(F)(F)C(F)(F)F	10.8%
CC(C)(C)C(=O)O	-1.09%
O=c1c2ccccc2nnn1CCl	-7.26%
CCCCCCCCCOC(=O)c1ccccc1C(=O)OCCCCCCCCC	-9.21%
CC1(C)OC(=O)Nc2ccc(Br)cc21	8.65% [at 53.7 µM]
CC(C)CCC(=O)CCC(C)C	-5.14%
Nc1cccc2c(N)cccc12	-6.24%
CN(C1CCCCC1)S(=O)(=O)c1ccccc1N	2.76%
CCCCc1ccc2c(n1)[C@@H](c1ccc(OC)cc1C[C@H](C)C(=O)O)[C@H](C(=O)O)[C@H]2c1ccc2c(c1)OCO2	1.49%
COc1ccc2[nH]c(S(=O)Cc3ncc(C)c(OC)c3C)nc2n1 (stereo not given)	-6.41% [at 53.7 µM]
C=CCn1cc[n+](C)c1	-1.69%
COCCOC(=O)C1=C(C)NC(C)=C(C(=O)OC/C=C/c2ccccc2)C1c1cccc([N+](=O)[O-])c1 (stereo not given)	-2.14% [at 53.7 µM]
CC(=O)c1ccc[nH]1	-0.439%
C=Cc1ccc(S(=O)(=O)O)cc1	-2.89%
CCOCCOC(=O)/C=C/c1ccc(OC)cc1	-6.06% [at 53.7 µM]
CCC=CC#N	-18.3%
Nc1nc(CC(=O)O)cs1	0.966%
Nc1ccc(F)cc1	2.06%
CC(=O)CCC1=C(C)CCCC1(C)C	1.06%
C1C2OC2C2C1C1CC2C2OC12 (stereo not given)	0.261%

Compound	activity change, negative = inhibition
Brc1cc(-c2ccc(Br)c(Br)c2Br)cc(Br)c1Br	-7.57% [at 53.7 µM]
COc1cccc(Br)c1	7.94%
CCC(=O)OCCOc1ccccc1	0.127%
Nc1nc(=O)n([C@@H]2O[C@H](CO)[C@@H](O)[C@@H]2F)cc1I	6.92% [at 53.7 µM]
CC(=O)NC1(c2cccc(F)c2)CCN(CC[C@@]2(c3ccc(Cl)c(Cl)c3)CN(c3ccccc3)C(=O)CO2)CC1	-15.8%
C/C=C(\C)C#N	-0.654%
CCOC(=O)CC(C)C	3.49%
Nc1ncnc2c1ncn2[C@H]1CC[C@@H](CO)O1	2.12%
CCC(C)c1ccccc1 (stereo not given)	5.24%
CCN(CC)c1ccc(C=O)cc1	0.172%
CC1=CC[C@@]23C[C@@H]1C(C)(C)[C@@H]2CC[C@H]3C	3.3%
C=C(C)c1ccccc1	1.53%
CC(=O)NC(Cc1ccccc1)C(=O)O (stereo not given)	-16.4% [at 53.7 µM]
O=C1CCCc2c1cc1ccc3cccc4ccc2c1c34	-10.6%
CC(C(=O)O)c1ccc2c(c1)[nH]c1ccc(Cl)cc12 (stereo not given)	2.4% [at 53.7 µM]
O=C(O)CCCc1ccccc1	3.07% [at 53.7 µM]
CC(C)COC(=O)c1ccc(O)cc1	0.751%
CCN(CC)C(=O)/C(C#N)=C/c1cc(O)c(O)c([N+](=O)[O-])c1	-2.7% [at 53.7 µM]
C1=COCCC1	4.67%
CCOC(=O)c1ccccc1OC	1.11%
